SARS PLP yeast – SARS-CoV PLP inhibition in yeast. S. cerevisiae expressing SARS-CoV PLpro, growth rescue. Potency, µM (titrated, usually from 32.9 µM), without a hit: top-dose activity, positive = growth rescue, actives largely listed as activators. actives 0.19% (n = 330,000). AID 485353; calls by dose curve; note: potency is the fitted concentration of half-maximal effect; 0% is about no effect; nearly all actives have a fitted effect of over 55% in size
Sm TGR inh – inhibitors of Schistosoma mansoni thioredoxin glutathione reductase. Q962Y6. purified TGR, DTNB reduction, TNB absorbance 405 nm. Potency, µM (highest dose often 114 µM), for the others: at the highest dose activity change, negative = inhibition, most hits filed as inhibitors. actives 3% (n = 360,000); note: potency is the fitted concentration of half-maximal effect; % is set by controls: 0 for no effect and ±100 for the full control effect; nearly all actives have a fitted effect of over 60% in size
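First, TGR (20 nM dispensed) and NADPH were mixed with compound. Second, a 15 min room-temperature incubation followed. Third, further NADPH and then DTNB were added to start the reaction. Finally, TNB absorbance was monitored kinetically.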
Pf growth 48h – P. falciparum growth inhibition at 48 hours (one generation). P. falciparum luciferase growth in erythrocytes, 48 h. actives 5.9% (n = 310,000). Potency, µM (doses to about 28.7 µM), for the others: at the top dose activity change, negative = inhibition, hits mostly inhibitors; note: potency is the fitted concentration of half-maximal effect; % is set by controls: 0 for no effect and ±100 for the full control effect
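Here the parasites carry a stable luciferase gene and grow inside erythrocytes in Albumax-based RPMI medium with compound for one erythrocytic cycle. Activity is scored as loss of luminescent signal.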
HCV inh – HCV inhibition; Huh7.5.1 HCVcc-Cre infection, luciferase reporter, 44 h; Potency, µM (titrated, usually from 41.8 µM), for the others: at the highest dose activity change, negative = inhibition, actives largely listed as inhibitors; actives 3.4% (n = 340,000); note: potency is the fitted concentration of half-maximal effect; % is set by controls: 0 for no effect and ±100 for the full control effect
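Cells seeded at 1,000/well and cultured 4 h, then compounds added followed by HCVcc-Cre virus (~0.5 moi). After 44 h further culture, luciferase substrate was added, plates held 15 min at room temperature, and luminescence read for 15 sec.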
HCMV inh – blocks human cytomegalovirus replication | actives 4.5% (n = 410,000) | HFF cells, HCMV-luciferase reporter, 72 h; active compounds read low | activity change, negative = inhibition, % at 57.5 µM; in the data active = activity change below about -60%; inconclusive = no clear call, values can overlap the other calls; inactive = above about -39%; note: % is set by controls: 0 for no effect and ±100 for the full control effect
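Screen run at 2 compound doses on HFFs infected with reporter HCMV, MOI 1 PFU/cell. Luciferase activity from cell lysates at 72 h post infection gave inhibition relative to buffer-only and Salinomycin wells.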
Pf growth 96h – P. falciparum growth inhibition at 96 hour, primary screen for plastid delayed-death inhibitors | Potency, µM (titrated, usually from 28.7 µM), for the others: at the highest dose activity change, negative = inhibition, actives largely listed as inhibitors | P. falciparum luciferase reporter growth, 96 h | actives 6.9% (n = 320,000) | AID 504834; note: potency is the fitted concentration of half-maximal effect; % is set by controls: 0 for no effect and ±100 for the full control effect
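P. falciparum expressing integrated firefly luciferase grown in erythrocytes (2% hematocrit, 0.05% parasitemia final) with compounds for 96 hours at 37 C, 5% CO2. Growth inhibition read as loss of luminescence after adding luciferase detection reagent.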
* marks the source's active call; other numbers are inactive results; u = inconclusive; x = no result shown; ! = not active in a repeat; [ ] = dose if it differs, or a comment. Compounds with a hit are over-represented: about 15% of the library has one in this group of screens. Unless noted, calls come from the whole dose curve; as a rule, active = well fitted curve in the direction sought with a large enough effect; inconclusive = small, poorly fitted or top-dose-only effect, or another doubt; inactive = no such curve, though single readings can be large; an effect the other way counts as inactive or inconclusive.

SMILES	SARS PLP yeast	Sm TGR inh	Pf growth 48h	HCV inh	HCMV inh	Pf growth 96h
CC(=O)Nc1ccc(CNc2nc3cc(-c4ccsc4)sc3c(=O)n2C)cc1	x	x	x	x	-65.7*	x
Cc1ccc(-c2csc(=Nc3cccnc3)n2CCCN2CCCC2=O)cc1C	4.2%	-22.5%	u	u	u	11.7µM*
CCN(CC)S(=O)(=O)c1ccc(OC)c(NC(=O)c2ccc([N+](=O)[O-])cc2)c1	1.6%	-7.4%	-4.3%	0.7%	-7.0	-2.3%
COc1ccc(C(c2nnnn2C2CCCCC2)N2CCN(c3ccc(OC)cc3)CC2)cc1 (stereo unspecified)	-7.5%	-12.2%	11.7µM*	u	-21.3	x
N#Cc1nc(COc2ccccc2)oc1NCCCn1ccnc1	1.4%	-3.3%	u	4.3%	6.4	u
CCOc1cc(C(=O)Nc2ccc(S(=O)(=O)NC3=NCCCCC3)cc2)cc(Br)c1OC	2.2%	12.9%	-19.6%	-27.0%	-9.5	u
CC1(C)Cc2cccc(OCC(O)CN3CCN(c4ccccn4)CC3)c2O1 (stereo unspecified)	-7.7%	-1.1%	11.7µM*	-0.6%	-26.9	u
COc1ccc(N2CCN(Cc3nc(N)nc(Nc4ccc(C)c(Cl)c4)n3)CC2)cc1	0.5%	-10.6%	u	10µM*	29.5	x
COc1ccc(C(=O)C2CCCN(C(=O)c3csc(SC)n3)C2)cc1F (stereo unspecified)	x	x	x	x	-2.4	x
O=C(CC1CCCCC1)NCc1ccccc1Cl	-0.7%	0.9%	162.9%	-10.0%	48.5	u
C=C(C)Cn1c(CN(C)Cc2ccccc2)nc2c1c(=O)n(C)c(=O)n2C	1.1%	11.4%	11.8%	11.2µM*	u	0.0%
COc1cc2c(cc1OC)CN(CC(=O)Nc1ccccc1C(=O)NCc1ccccc1)CC2	-0.5%	-1.9%	16.5µM*	-26.3%	36.3	2.94µM*
CCCCCCCC#Cc1ccccc1/C=N/S(=O)c1ccc(C)cc1 (stereo unspecified)	1.4%	u	-57.4%	0.2%	x	-7.7%
Cc1ccccc1C(=O)Oc1ccc2ccc(O)cc2c1	-9.5%	0.9%	216.7%	-9.2%	-34.3	123.0%
O=C1N/C(=N\N=C\c2ccccn2)SC1Cc1cccc(SC(F)F)c1 (stereo unspecified)	1.3%	5.1%	u	u	-98.7*	u
CC[C@@H](C(=O)[C@@H](C)[C@@H](O)[C@H](C)[C@@H]1O[C@@H]([C@@H](CC)C(=O)O)CC[C@@H]1C)[C@H]1O[C@]2(C=C[C@@H](O)[C@]3(CC[C@@](C)([C@H]4CC[C@](O)(CC)[C@H](C)O4)O3)O2)[C@H](C)C[C@@H]1C	x	x	x	0.355µM*	-98.1*	x
Cc1cc(C)n2nc(-c3sccc3-n3c(C)ccc3C)cc2n1	-16.1%	-34.7%	u	8.91µM*	-31.7	u
CC(C)Cc1nc2ccccc2n1CCc1ccccc1	-15.3%	7.9%	9.28µM*	5.6%	u	6.57µM*
COc1cccc2sc(Nc3nc4ccc(NC(C)=O)cc4s3)nc12	-6.8%	-10.3%	u	4.47µM*	-82.5*	u
CCOc1ccc(/C=C/c2nc(C#N)c(N3CCN(CC)CC3)o2)cc1	x	-0.3%	x	x	-20.1	x
C=C1C(=O)O[C@@H]2[C@H]1[C@@H](OC(=O)/C(C)=C/C)C/C(C)=C\C(=O)/C=C(\C)[C@@H]2O	-0.5%	5.62µM*	u	11.2µM*	-98.5*	u
COc1ccc(Nc2nnc(Cc3ccccc3)c(=O)[nH]2)c(OC)c1	-7.2%	7.7%	u	-16.8%	-18.0	26.5%
Cc1ccc2oc3c(c(=O)c2c1)C(c1ccccc1F)N(c1ccccn1)C3=O (stereo unspecified)	x	-0.2%	x	x	-8.3	x
O=c1c2sc3nc(N4CCOCC4)c4c(c3c2ncn1CCc1ccccc1)CCCC4	-0.9%	12.7%	u	-21.2%	-32.9	u
COc1ccc(C(=O)C[n+]2cc(-c3ccc(OC)cc3)n3c2CCCC3)cc1	3.1%	-17.2%	1.17µM*	-5.7%	-66.9*	1.47µM*
SMILES	SARS PLP yeast	Sm TGR inh	Pf growth 48h	HCV inh	HCMV inh	Pf growth 96h
CCCc1ccc(NC(=O)C2CCN(c3cnccn3)CC2)cc1	-4.5%	7.1%	u	u	-64.0*!	44.9%
CCC1CCc2sc(C(=O)O)cc2C1 (stereo unspecified)	-9.1%	1.5%	6.3%	11.3%	-0.8	3.29µM*
COc1ccccc1NC(=O)C1=C(C)Nc2nc(SCc3cc(C)ccc3C)nn2C1c1ccccc1 (stereo unspecified)	x	0.0%	x	x	-16.5	x
Cc1cc(C)c(C#N)c(N2CCN(Cc3ccccc3)CC2)n1	-0.6%	6.9%	0.1%	u	u	x
CCOc1cc(/C=N/Nc2cc(C)nc(-n3nc(C)cc3C)n2)ccc1O	1.2%	3.6%	0.37µM*	u	-77.7*	1.65µM*
Cc1cc(C)nc(SCC(=O)Nc2ncccn2)n1	9.7%	0.2%	12.5%	x	-18.1	-12.1%
O=C(COC(=O)c1ccc([N+](=O)[O-])o1)Nc1nc2ccccc2s1	-4.5%	28.2µM*	-23.8%	10µM*	11.4	-1.9%
CCOC(=O)c1c(NC(=O)Cn2nnc3ccccc32)sc2c1CCC(C)C2 (stereo unspecified)	-13.0%	-18.1%	u	1.58µM*	-30.9	x
Cc1cccc(C(=O)N2CCc3cc(CNS(=O)(=O)c4cccs4)ccc32)c1	x	-0.3%	x	x	-61.8*	x
Cc1ccc(S(=O)(=O)N2CCN(C(=O)Cn3c(=O)cnc4ccccc43)CC2)cc1	2.3%	-2.6%	u	1.4%	-20.9	u
CC(=O)N1CCN(c2ccc(Nc3ncnc4c3oc3ccccc34)cc2)CC1	-7.2%	0.0%	-21.2%	u	u	u
O=C(CSc1nnc(-c2cccnc2)s1)Nc1ccnc2ccccc12	8.7%	-8.1%	14.3%	u	-91.7*	u
CC1CCc2c(nc3sc4c(c3c2N)CCCC4)C1 (stereo unspecified)	-45.0%	-4.4%	-77.7%	11.2µM*	u	u
Clc1ccccc1Oc1cnc2ccccc2n1	3.8%	7.7%	2.62µM*	7.2%	-27.9	-21.4%
Cc1ccccc1Cc1c(C)nc2c(-c3ccccc3)c(C)[nH]n2c1=O	x	0.4%	x	x	-36.8	x
CCCCC1CCC(C(=O)N(CCC(C)C)c2c(N)n(CCCC)c(=O)[nH]c2=O)CC1 (stereo unspecified)	x	x	x	x	-25.9	x
O=[N+]([O-])c1ccc(/C=N/Nc2ncc(-c3ccccc3)cn2)cc1	-0.2%	5.4%[57.1 µM]	8.6%	0.6%	18.4	47.7%
CCCCN(CC)Cc1ccc(CNC(=O)Nc2ccc(F)cc2)o1	7.3%	0.9%	x	11.2µM*	4.6	u
CCOc1ccc(-c2nonc2NC(=O)c2ccco2)cc1OCC	-0.2%	-6.2%	0.37µM*	-20.8%	27.5	u
COc1cccc(-c2cc(C(=O)N3CC4(C)CC3CC(C)(C)C4)no2)c1 (stereo unspecified)	-25.2%	-14.7%	u	x	33.0	-3.6%
S=C(NCCc1ccccc1)Nc1ccc(Br)cc1	15.7%	-13.7%	17.7%	-0.3%	-74.8*	96.4%
O=[N+]([O-])c1ccc2oc(-c3ccccc3)nc2c1	-0.2%	-5.7%	237.4%	-21.9%	44.5	0.8%

Bioassay records as filed in PubChem.
